For assay [1], the target named is Lysosomal acid glucosylceramidase (Homo sapiens) (UniProt P04062). The experiment in a line: Glucocerebrosidase-p2 (AID 348; in the data active means potency below about 10 µM; further: potency means the concentration at half of the fitted maximal effect). Particulars: purified GBA, blue fluorogenic substrate, 40 min. Summed up:
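Normal human glucocerebrosidase (0.2 nM) with blue fluorogenic substrate (80 uM final) in citrate/phosphate pH 5.9 with 10mM sodium taurocholate, 0.01% tween-20; 40 min RT, NaOH/glycine stop; fluorescence Ex 365/Em 440; AC50 from a titration from 0.6 nM upwards.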

Assay [2] in a line: AP1 Signaling Pathway (AID 357).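 Further: ME-180 reporter cells stimulated with EGF at its EC50 level; on the % scale 0 is the no-effect control and ±100 the full control effect.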 Particulars: ME-180 AP-1-bla reporter, EGF-induced, beta-lactamase ratio, 5 h; at 7.69 µM (top of the series) unless noted. Summed up: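 A ratiometric CCF4 readout (405 nm excitation; 460 and 530 nm emission) quantified AP-1-driven beta-lactamase in ME-180 cells after 5 h with compound and EC50 EGF; AC50 values were derived for activators and inhibitors.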

Assay [3] has as its target Cytochrome P450 1A2 (Homo sapiens) (UniProt P05177). Briefly: p450-cyp1a2 (AID 410; calls by dose curve; further: potency means the concentration at half of the fitted maximal effect;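 on activity change, negative = inhibition: -100% = full effect of reference inhibitor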). Particulars: recombinant CYP1A2, luciferin-ME demethylation, luminescence; series mostly up to 11.4 µM. The essentials:
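20nM CYP1A2, 100uM Luciferin-ME (=Km), 100mM KPO4; cpd 10 min RT; +NADPH regen, 60 min RT; stop/detect 20 min; luminescence. Normalized to furafylline 57 uM = full inhibition.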

A short description of assay [4]: Stat Signaling Pathway (AID 446).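 Further: ME-180 cervical cancer cells given 40 pM IL-6 alongside compound; SIE-controlled beta-lactamase reporter measured as 460/530 nm FRET emission ratio; on the % scale 0 is the no-effect control and ±100 the full control effect.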 Particulars: ME-180 SIE beta-lactamase reporter, IL-6 stimulated, 5 h; at 7.69 µM (top of the series) unless noted. Summed up:
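Normalization used AC90 stimulation (300 pM IL-6) and AC90 inhibition (125 nM pan-JAK inhibitor at 40 pM IL-6). The underlying signal is SIE-driven beta-lactamase in ME-180 cells after 5 h IL-6 exposure with compound.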

Assay [5] deals with Glucocorticoid receptor (Homo sapiens) (UniProt P04150). The experiment in a line: GR-GFP Redistribution (AID 450;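 active means compounds whose dose series gives a full or clear partial fitted curve of increased nuclear translocation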; further: potency means the concentration at half of the fitted maximal effect). Particulars: U2OS GR-GFP nuclear translocation, laser cytometry, 2 h.
Sequence of Glucocorticoid receptor (Homo sapiens) (P04150 whole entry, looked up, the tested form may be a part): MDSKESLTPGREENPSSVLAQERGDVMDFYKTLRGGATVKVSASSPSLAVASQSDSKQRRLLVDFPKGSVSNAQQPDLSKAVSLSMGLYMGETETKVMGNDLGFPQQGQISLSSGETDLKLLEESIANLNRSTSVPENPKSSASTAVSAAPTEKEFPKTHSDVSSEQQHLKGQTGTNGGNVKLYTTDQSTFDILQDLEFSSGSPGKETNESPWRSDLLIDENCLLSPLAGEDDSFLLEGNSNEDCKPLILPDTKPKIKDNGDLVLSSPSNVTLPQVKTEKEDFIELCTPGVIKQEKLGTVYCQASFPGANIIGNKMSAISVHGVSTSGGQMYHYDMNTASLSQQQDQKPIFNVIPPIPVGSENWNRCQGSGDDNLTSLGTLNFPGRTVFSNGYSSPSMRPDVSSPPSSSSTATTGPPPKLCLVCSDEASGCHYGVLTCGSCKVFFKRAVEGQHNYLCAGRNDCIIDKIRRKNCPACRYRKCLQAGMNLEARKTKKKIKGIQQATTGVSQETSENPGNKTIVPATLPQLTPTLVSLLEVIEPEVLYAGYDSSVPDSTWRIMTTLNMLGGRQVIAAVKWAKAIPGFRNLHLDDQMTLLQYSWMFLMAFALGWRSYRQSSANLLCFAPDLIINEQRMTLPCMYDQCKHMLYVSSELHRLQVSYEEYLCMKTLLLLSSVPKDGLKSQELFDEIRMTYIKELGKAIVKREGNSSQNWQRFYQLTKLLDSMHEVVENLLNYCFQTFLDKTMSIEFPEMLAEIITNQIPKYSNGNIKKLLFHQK
For assay [6] the target is unchanged. Briefly: GR-EFC Redistribution (AID 451; calls by dose curve; further: potency means the concentration at half of the fitted maximal effect). Particulars: CHO-K1 GR-EFC translocation, beta-gal luminescence, 2 h. Summed up: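 CHO-K1 cells stably expressing nuclear-localized β-gal enzyme acceptor and GR fused C-terminally to the enzyme donor fragment; ligand-driven nuclear translocation restores β-gal by complementation. Compounds titrated up to 46 uM final, 2 h at 37 °C; luminescence read.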

The target in assay [7] is Mitogen-activated protein kinase 10 (Mus musculus) (UniProt Q61831). The experiment in a line: JNK3 AlphaScreen Assay (AID 530).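 Further: kinase came from lysate of stimulated human HepG2 cells; signal reports phosphorylation of biotinylated GST-cJun 1-79 at Ser73 with 10 µM ATP; on the % scale 0 is the no-effect control and ±100 the full control effect.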 Particulars: JNK3 lysate, c-Jun phosphorylation; series mostly up to 11.4 µM. Summed up:
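Biotinylated GST-cJun(1-79) served as substrate for JNK3 in HepG2 lysates stimulated with IL-1beta and TNF-alpha. ATP was 10 uM final, pH 7.6. Ser73 phosphorylation was quantified by AlphaScreen (680 nm excitation).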

Assay [8] deals with 3',5'-cyclic-AMP phosphodiesterase 4B (Homo sapiens) (UniProt Q07343). The experiment in a line: qHTS Assay for Inhibitors of PDE-IV (AID 607; active means well fitted activation curve with a large enough effect in the main read-out, with a control signal flat, not every such curve was filed as active; further: % of control where 0% means no effect). Particulars: HEK293 ACTOne CNG channel cells, membrane potential fluorescence; series mostly up to 22.9 µM. The essentials:
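HEK293 ACTOne cells with CNG channel (1000/well), endogenous PDE4; membrane potential dye, compounds up to 22.9 uM final. Fluorescence Ex 535/Em 590; RO 20-1724 (100 uM final) as reference.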

Assay [9] concerns the target Cytochrome P450 2C19 (Homo sapiens) (UniProt P33261). The experiment in a line: qHTS Assay for Inhibitors and Substrates of Cytochrome P450 2C19 (AID 899; active means well fitted curve in the direction sought with a large enough effect; an effect the other way counts as inactive or inconclusive; further: nearly all actives have a fitted effect of over 60% in size; further: potency means the concentration at half of the fitted maximal effect). Particulars: recombinant CYP2C19, luciferin-H EGE luminescence; series mostly up to 11.4 µM. Summed up: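 NADPH-dependent conversion of Luciferin-H EGE (10uM, at KM) by 5nM enzyme in 50mM KPO4, 60 min at 37C following 10 min compound preincubation. Stopped with luciferin detection buffer; luminescence read after 20 min.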

The nature of assay [10]: qHTS Assay for Identification of Small Molecule Agonists for Hypoxia Response Element Signaling Pathway (AID 914; active means well fitted activation curve with a large enough effect in the signal ratio, with a control signal flat, not every such curve was filed as active; the % refers to the signal ratio; further: % of control where 0% means no effect). Particulars: ME-180 (cervical carcinoma) HRE-bla reporter, beta-lactamase ratio, CoCl2, 17 h; activation: hits give high values. The essentials: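 HRE-bla ME-180 cells, overnight plating in Opti-MEM with 0.5% dialyzed FBS; cpd titration + EC50 CoCl2, 17 h, 37 degrees Celsius; CCF4 2.5 h RT; 460/530 nm ratio; AC50.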
For orientation: qHTS replaces the single test concentration by a dilution series.

Assay [11] concerns the target Cytochrome P450 3A4 (Homo sapiens) (UniProt P08684). The experiment in a line: qHTS Assay for Activators of Cytochrome P450 3A4 (AID 885; active means well fitted curve in the direction sought with a large enough effect; an effect the other way counts as inactive or inconclusive; further: nearly all actives have a fitted effect of over 65% in size). Particulars: recombinant CYP3A4, Luciferin-PPXE luminescence, 60 min; series mostly up to 11.4 µM. The essentials: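 Human CYP3A4 dealkylates Luciferin-PPXE to luciferin, which luciferase detection converts to light. Substrate was at its KM (25uM), buffer 200mM KPO4, reaction 60 min at RT.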

Assay [12] has as its target Cytochrome P450 2C9 (Homo sapiens) (UniProt P11712). The experiment in a line: qHTS Assay for Inhibitors and Substrates of Cytochrome P450 2C9 (AID 883; active means well fitted curve in the direction sought with a large enough effect; an effect the other way counts as inactive or inconclusive; further: nearly all actives have a fitted effect of over 60% in size; further: potency means the concentration at half of the fitted maximal effect; on activity change, negative = inhibition: on the % scale 0 is the no-effect control and ±100 the full control effect). Particulars: recombinant CYP2C9, luciferin-H luminescence, 60 min; series mostly up to 11.4 µM. Summed up:
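A luminogenic readout tracked human CYP2C9 (10nM) converting deoxyluciferin (100uM, at KM) in 25mM KPO4 during 60 min at 37C with regenerated NADPH. Values normalized to 57uM sulphaphenazole as complete inhibition.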

Assay [13] has as its target Cytochrome P450 2D6 (Homo sapiens) (UniProt P10635). Briefly: qHTS Assay for Inhibitors and Substrates of Cytochrome P450 2D6 (AID 891; active means well fitted curve in the direction sought with a large enough effect; an effect the other way counts as inactive or inconclusive;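 further: luciferin methyl ether substrate demethylated by CYP2D6 with NADPH regeneration; on the % scale 0 is the no-effect control and ±100 the full control effect; nearly all actives have a fitted effect of over 60% in size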). Particulars: recombinant CYP2D6, luciferin-ME EGE luminescence; series mostly up to 11.4 µM. The essentials:
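Luminescent read-out of luciferin formed by 5 nM human CYP2D6 demethylating 30 uM Luciferin-ME EGE (Km level) over 60 min at room temperature after NADPH regeneration addition. Data normalized to full inhibition by 1.43 uM quinidine.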

The target of assay [14] is Cytochrome P450 3A4 (Homo sapiens) (UniProt P08684). The experiment in a line: qHTS Assay for Inhibitors and Substrates of Cytochrome P450 3A4 (AID 884; active means well fitted curve in the direction sought with a large enough effect; an effect the other way counts as inactive or inconclusive; further: on the % scale 0 is the no-effect control and ±100 the full control effect; nearly all actives have a fitted effect of over 50% in size). Particulars: recombinant CYP3A4, Luciferin-PPXE luminescence; series mostly up to 57.1 µM. Summed up: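 Luminescent readout of luciferin produced by CYP3A4 (20 nM) dealkylation of Luciferin-PPXE, 25 uM (its KM). NADPH-driven reaction ran 60 min at RT after 10 min compound preincubation; data scaled to 57 uM ketoconazole as 100% inhibition.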
Sequence of Cytochrome P450 3A4 (Homo sapiens) (P08684 whole entry, looked up): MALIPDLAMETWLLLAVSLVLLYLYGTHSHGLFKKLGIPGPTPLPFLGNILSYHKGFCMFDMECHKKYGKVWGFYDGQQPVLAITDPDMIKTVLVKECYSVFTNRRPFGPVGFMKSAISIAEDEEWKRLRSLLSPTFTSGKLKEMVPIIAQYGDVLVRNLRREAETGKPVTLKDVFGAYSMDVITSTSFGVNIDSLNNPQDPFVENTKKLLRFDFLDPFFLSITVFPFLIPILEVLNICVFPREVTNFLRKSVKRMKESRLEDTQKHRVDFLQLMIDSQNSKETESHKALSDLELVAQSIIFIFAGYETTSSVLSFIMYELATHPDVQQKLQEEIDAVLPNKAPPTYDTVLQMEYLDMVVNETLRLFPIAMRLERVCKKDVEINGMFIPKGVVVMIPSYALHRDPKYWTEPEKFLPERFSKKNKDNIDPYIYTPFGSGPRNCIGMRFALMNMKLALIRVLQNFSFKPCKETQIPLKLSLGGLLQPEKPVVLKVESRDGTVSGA

A number with no mark means an inactive call. Records with an inconclusive call do not appear. Active and inactive are the calls of the source. Unless noted, the call rests on the fitted dose curve; in most records, active means well fitted curve in either direction with a large enough effect (not every such curve was filed as active); inconclusive means small, poorly fitted or top-dose-only effect, or another doubt; inactive means flat fitted curve, though single readings scatter.

Sequence of Cytochrome P450 2C19 (Homo sapiens) (P33261 whole entry, looked up): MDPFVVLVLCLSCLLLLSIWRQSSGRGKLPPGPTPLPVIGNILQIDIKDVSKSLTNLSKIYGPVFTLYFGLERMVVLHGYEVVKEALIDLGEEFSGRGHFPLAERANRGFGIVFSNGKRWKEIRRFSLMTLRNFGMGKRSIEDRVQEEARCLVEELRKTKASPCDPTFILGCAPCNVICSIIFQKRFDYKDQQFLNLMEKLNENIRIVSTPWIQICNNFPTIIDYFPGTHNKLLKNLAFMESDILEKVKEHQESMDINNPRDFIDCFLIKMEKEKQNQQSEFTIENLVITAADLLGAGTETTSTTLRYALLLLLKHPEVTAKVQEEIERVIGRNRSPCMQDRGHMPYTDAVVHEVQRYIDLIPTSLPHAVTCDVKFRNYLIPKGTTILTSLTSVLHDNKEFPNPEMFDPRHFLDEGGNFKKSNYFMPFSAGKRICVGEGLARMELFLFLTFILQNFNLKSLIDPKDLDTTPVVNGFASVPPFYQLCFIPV
Sequence of Lysosomal acid glucosylceramidase (Homo sapiens) (P04062 whole entry, looked up): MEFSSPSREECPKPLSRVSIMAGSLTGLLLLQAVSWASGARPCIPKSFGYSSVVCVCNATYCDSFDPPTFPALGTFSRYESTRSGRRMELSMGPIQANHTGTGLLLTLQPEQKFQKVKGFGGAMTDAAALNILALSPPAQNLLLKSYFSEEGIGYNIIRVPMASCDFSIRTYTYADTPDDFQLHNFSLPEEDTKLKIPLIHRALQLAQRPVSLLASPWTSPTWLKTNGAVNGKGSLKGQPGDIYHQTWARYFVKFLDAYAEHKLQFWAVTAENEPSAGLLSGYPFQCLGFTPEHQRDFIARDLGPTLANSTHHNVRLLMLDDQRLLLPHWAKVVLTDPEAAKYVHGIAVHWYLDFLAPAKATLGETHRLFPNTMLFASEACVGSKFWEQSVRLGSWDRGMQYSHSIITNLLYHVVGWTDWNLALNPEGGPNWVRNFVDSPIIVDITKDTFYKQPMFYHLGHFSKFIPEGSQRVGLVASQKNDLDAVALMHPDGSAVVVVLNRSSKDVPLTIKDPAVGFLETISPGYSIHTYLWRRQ
Sequence of Cytochrome P450 1A2 (Homo sapiens) (P05177 whole entry, looked up): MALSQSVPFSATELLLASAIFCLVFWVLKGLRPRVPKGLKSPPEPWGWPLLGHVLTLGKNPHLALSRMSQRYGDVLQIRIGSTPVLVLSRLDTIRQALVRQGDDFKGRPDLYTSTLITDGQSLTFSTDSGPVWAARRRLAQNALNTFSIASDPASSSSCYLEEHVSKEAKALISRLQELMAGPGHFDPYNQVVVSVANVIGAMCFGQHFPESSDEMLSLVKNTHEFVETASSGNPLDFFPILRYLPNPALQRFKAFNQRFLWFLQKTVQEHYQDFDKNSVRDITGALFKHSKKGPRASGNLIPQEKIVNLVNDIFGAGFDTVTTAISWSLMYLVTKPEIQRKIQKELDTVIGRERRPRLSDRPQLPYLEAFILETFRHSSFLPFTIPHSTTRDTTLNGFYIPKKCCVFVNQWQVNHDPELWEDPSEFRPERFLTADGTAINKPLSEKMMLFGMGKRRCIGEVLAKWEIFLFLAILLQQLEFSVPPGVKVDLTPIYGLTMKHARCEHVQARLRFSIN
Sequence of 3',5'-cyclic-AMP phosphodiesterase 4B (Homo sapiens) (Q07343 whole entry, looked up): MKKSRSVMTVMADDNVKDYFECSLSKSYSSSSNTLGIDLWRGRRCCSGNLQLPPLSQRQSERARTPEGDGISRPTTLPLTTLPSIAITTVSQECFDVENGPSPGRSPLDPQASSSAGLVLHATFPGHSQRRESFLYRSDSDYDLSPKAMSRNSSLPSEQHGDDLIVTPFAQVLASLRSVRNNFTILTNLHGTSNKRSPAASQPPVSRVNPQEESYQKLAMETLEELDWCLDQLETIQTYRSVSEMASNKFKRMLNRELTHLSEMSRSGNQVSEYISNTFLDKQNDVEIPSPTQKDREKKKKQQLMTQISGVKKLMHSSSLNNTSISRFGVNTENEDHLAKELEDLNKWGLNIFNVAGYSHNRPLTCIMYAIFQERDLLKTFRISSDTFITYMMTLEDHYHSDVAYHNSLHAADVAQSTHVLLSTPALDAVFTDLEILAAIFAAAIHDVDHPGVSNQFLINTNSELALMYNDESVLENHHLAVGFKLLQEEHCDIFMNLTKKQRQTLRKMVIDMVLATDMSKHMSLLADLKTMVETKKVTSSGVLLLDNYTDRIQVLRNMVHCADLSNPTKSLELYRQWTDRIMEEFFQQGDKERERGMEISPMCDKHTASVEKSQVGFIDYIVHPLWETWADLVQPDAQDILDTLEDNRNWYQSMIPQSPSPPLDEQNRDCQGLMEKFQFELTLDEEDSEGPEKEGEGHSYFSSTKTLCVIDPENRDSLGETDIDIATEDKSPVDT
Sequence of Cytochrome P450 2C9 (Homo sapiens) (P11712 whole entry, looked up): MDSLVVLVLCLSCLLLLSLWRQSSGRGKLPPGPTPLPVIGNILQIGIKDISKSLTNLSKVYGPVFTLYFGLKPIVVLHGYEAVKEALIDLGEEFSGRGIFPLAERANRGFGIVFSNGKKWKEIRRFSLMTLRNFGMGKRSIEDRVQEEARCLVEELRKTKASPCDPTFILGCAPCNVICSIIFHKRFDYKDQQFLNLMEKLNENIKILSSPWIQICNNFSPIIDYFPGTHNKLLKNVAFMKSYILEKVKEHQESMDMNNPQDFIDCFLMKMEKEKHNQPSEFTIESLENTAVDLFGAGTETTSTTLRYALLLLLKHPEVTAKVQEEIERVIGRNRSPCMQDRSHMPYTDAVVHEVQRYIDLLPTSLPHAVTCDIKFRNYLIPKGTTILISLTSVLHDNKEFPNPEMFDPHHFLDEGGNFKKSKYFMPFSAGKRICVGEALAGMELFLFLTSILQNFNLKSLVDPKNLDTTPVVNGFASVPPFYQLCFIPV
Sequence of Cytochrome P450 2D6 (Homo sapiens) (P10635 whole entry, looked up): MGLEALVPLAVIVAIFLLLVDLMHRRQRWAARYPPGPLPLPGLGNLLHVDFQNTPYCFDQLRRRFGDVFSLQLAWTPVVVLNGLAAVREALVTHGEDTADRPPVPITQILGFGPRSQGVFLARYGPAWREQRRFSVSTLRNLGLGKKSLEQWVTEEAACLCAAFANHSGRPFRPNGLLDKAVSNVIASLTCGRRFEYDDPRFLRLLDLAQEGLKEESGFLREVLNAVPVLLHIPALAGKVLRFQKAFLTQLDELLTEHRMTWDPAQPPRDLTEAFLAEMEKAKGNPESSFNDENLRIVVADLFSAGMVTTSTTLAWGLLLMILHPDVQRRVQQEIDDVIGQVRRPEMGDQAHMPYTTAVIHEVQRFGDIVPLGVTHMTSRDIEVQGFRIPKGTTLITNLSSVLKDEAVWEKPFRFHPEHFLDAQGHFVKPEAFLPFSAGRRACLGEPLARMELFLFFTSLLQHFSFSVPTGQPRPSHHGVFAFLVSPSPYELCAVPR

`C[C@H](NC(=O)c1ccc(Cl)c(Cl)c1)c1ccc(-c2ccccc2)cc1`: the Potency in assay [1] is more than 11.4 µM; in [3], 0.631 µM (active); in assay [5], more than 46 µM; in assay [6], more than 9.22 µM; in assay [9], 1.26 µM (active). Further, in assay [2], the activity change, negative = inhibition was -14.7%. Also, the activity, negative = inhibition in assay [4] is -12.5%. Besides, the Potency entry in [7] and in [8] was “inactive” in each case.
With `CC(=O)Nc1nc(NC(C)=O)c2[nH]c(CO)nc2n1`, the Potency was more than 11.4 µM in assay [1], more than 46 µM in [5] and more than 9.22 µM in [6]. In addition, the activity change, negative = inhibition in assay [2] is 9.97%. Also, the Potency result in assay [3], in assay [7] and in assay [8] was “inactive” each time.
`O=C=Nc1ccc(Cc2ccc(N=C=O)cc2)cc1` (tested in a mixture with another compound): the Potency in assay [1] is more than 11.4 µM; in assay [3] it was 5.01 µM (active). Besides, the activity change, negative = inhibition in [2] is -8.4%. In [4], the activity, negative = inhibition was -1.09%. The Potency result in [7] and in assay [8] was “inactive” each time.
As for `O=C(Cn1ccc(=O)[nH]c1=O)Nc1ccc(C(=O)O)c(O)c1`, the figures for the Potency in [1], in assay [5] and in assay [6] were more than 11.4 µM, more than 46 µM and more than 9.22 µM, respectively. Besides, the activity change, negative = inhibition in assay [2] was 13.2%; in assay [3] it was -16.5% [at 2.29 µM]. Further, the activity, negative = inhibition in assay [4] was 2.74%. The Potency result in assay [7] and in assay [8] was “inactive” in each case. In [10], the activation is 6.06%.
For the compound `Cc1nc2cnc(Oc3ccccc3)nc2n(CCc2ccccc2)c1=O`, the Potency is more than 11.4 µM in assay [1], 3.16 µM (active) in [3], more than 9.22 µM in assay [5] and more than 46 µM in assay [6]. The activity change, negative = inhibition in assay [2] was 17.9%. Besides, the activity, negative = inhibition in assay [4] was -2.9%. The Potency result in [7] and in assay [11] was “inactive” throughout.
With `NS(=O)(=O)c1ccc(N=Nc2nc3[nH]cnc(=S)c3[nH]2)cc1`, the results for the Potency in [1], in assay [3] and in [5] were more than 11.4 µM, 6.31 µM (active) and more than 46 µM, respectively. Also, in assay [2], the activity change, negative = inhibition is 2.31%. Also, the activity, negative = inhibition in assay [4] is 14.2%. The Potency result in [7] and in [8] was “inactive” each time.
For `Cc1cc(O)c(-c2cc(O)c(C)cc2O)cc1O`, the Potency in [1] was more than 11.4 µM; in assay [3], 3.98 µM (active); in assay [5], more than 46 µM; in assay [6], more than 9.22 µM; in assay [12] it was 1.26 µM (active); in assay [9] it was 0.794 µM (active). Also, in assay [2], the activity change, negative = inhibition was -22.9%. Further, the Potency entry in assay [7], in assay [8], in assay [11] and in assay [13] was “inactive” in each case.
Take `c1ccc(CNCCN2CCNCC2)nc1`: the Potency is more than 11.4 µM in [1], more than 46 µM in [5] and more than 9.22 µM in [6]. The activity change, negative = inhibition in assay [2] was 4.86%; in assay [14], -5.12% [at 11.4 µM]. Besides, the Potency entry in assay [3], in [7], in assay [8], in [12], in [13] and in assay [9] was “inactive” in each case.

The values above are taken from PubChem BioAssay (NCATS).
